Outcome and AC50 data for 25 compounds are collected here from PubChem BioAssay (EPA / NIEHS).

Inconclusive results are not listed. Active and inactive are the calls of the source. Rule for the calls, unless noted: active = hit-call score of the fitted dose curve at least 0.9, where 1 is the maximum; inconclusive = response in the unintended direction; inactive = score below 0.9.

Broad substrate specificity ATP-binding cassette transporter ABCG2 (Homo sapiens), sequence (Q9UNQ0 whole entry, looked up): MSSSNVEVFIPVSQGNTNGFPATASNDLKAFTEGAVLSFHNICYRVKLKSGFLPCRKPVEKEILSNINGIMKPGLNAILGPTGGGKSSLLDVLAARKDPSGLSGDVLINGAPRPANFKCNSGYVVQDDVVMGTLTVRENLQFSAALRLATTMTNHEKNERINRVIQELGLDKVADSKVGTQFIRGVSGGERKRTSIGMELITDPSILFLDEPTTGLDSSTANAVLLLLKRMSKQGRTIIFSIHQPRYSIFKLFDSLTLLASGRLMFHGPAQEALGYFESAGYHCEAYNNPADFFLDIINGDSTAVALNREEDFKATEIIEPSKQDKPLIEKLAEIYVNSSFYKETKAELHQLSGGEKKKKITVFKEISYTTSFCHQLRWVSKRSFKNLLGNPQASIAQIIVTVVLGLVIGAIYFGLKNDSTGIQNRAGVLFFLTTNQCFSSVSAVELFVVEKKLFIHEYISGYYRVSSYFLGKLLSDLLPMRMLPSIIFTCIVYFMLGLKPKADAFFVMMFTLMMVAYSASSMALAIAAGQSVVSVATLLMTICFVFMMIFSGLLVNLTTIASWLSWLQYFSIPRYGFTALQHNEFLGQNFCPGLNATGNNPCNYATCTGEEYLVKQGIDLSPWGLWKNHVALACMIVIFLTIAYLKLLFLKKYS

Read-out in one assay: glucuronosyltransferase (UGT1A1), UGT1A1 (gene 54658)
Description: CLD_UGT1A1_24hr: CellzDirect (CLD) Gene Expression Assay for glucuronosyltransferase (UGT1A1) at 24 hours (AID 2283696). The essentials: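 UGT1A1 transcript induction was measured by quantitative nuclease protection assay (chemiluminescence) in human hepatocyte cultures 24 h after daily fresh dosing, with 0.2% DMSO as vehicle and baseline.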
As to `CCS(=O)(=O)c1cccnc1S(=O)(=O)NC(=O)Nc1nc(OC)cc(OC)n1`, the result was inactive.

For `CCOCN(C(=O)CCl)c1c(C)cccc1CC`, the result was inactive.

Consider `C[C@H]1[C@H](c2ccc(Cl)cc2)SC(=O)N1C(=O)NC1CCCCC1`, for which the call was inactive.

For the compound `Cc1cc(C)nc(NC(=O)NS(=O)(=O)c2ccccc2C(=O)OC2COC2)n1`, the outcome was inactive.

Turning to `CCC(C)(NC(=O)c1cc(Cl)c(C)c(Cl)c1)C(=O)CCl` (stereo not given), the call was inactive.

Read-out in a further assay: Cytochrome P450 2C9 (Homo sapiens) (UniProt P11712)
Briefly: CLD_CYP2C9_48hr: CellzDirect (CLD) Gene Expression Assay for xenobiotic metabolism (CYP2C9) at 48 hours (AID 2283701; active = hit-call score of the fitted dose curve at least 0.9, where 1 is the maximum; inactive = score below 0.9). In a few lines: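 mRNA level measured by quantitative nuclease protection (S1 digestion, chemiluminescent detection) in lysates of human primary hepatocytes exposed 48 h with daily re-dosing. Induction fitted positively versus 0.2% DMSO; morphology-based cytotoxicity flagged yes/no.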
Regarding `CCOC1Oc2ccc(OS(C)(=O)=O)cc2C1(C)C` (stereo not given), the call was inactive.

As for `Clc1ccccc1-c1nnc(-c2ccccc2Cl)nn1`, the call was inactive.

Turning to `COC(=O)c1ccccc1CS(=O)(=O)NC(=O)Nc1nc(OC)cc(OC)n1`, the result was inactive.

Turning to `COC(=O)c1ccccc1S(=O)(=O)NC(=O)N(C)c1nc(C)nc(OC)n1`, the result was inactive.

For the compound `O=[N+]([O-])c1c(Cl)c(Cl)c(Cl)c(Cl)c1Cl`, the compound was classed as inactive.

For the compound `CC(C)(C)C(O)/C(=C\c1ccc(Cl)cc1Cl)n1cncn1` (stereo not given), the call was inactive.

For the compound `CC(C)OC(=O)Nc1cccc(Cl)c1`, the compound was classed as inactive.

As for `CCCN(CCC)c1c([N+](=O)[O-])cc(C(F)(F)F)cc1[N+](=O)[O-]`, the outcome was inactive.

Regarding `C[C@H]1[C@H](c2ccc(Cl)cc2)SC(=O)N1C(=O)NC1CCCCC1`, the result was inactive.

`Cc1cc(C)nc(NC(=O)NS(=O)(=O)c2ccccc2C(=O)OC2COC2)n1`: the compound was classed as inactive.

On to `CCC(C)(NC(=O)c1cc(Cl)c(C)c(Cl)c1)C(=O)CCl` (stereo not given), for which the outcome was inactive.

Read-out in a further assay: Broad substrate specificity ATP-binding cassette transporter ABCG2 (Homo sapiens) (UniProt Q9UNQ0)
Briefly: CLD_ABCG2_48hr: CellzDirect (CLD) Gene Expression Assay for ABC Transporter (ABCG2) at 48 hours (AID 2283704).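 For AC50: potency for induction of ABCG2 mRNA above the DMSO baseline.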 The essentials: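 ABCG2 transcript measured at 48 h by quantitative nuclease protection (chemiluminescent) and fitted for increase relative to 0.2% DMSO. Hepatocyte cultures from separate donors got fresh compound daily over two days; morphology annotated cytotoxicity.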
Consider `COC(=O)c1ccccc1S(=O)(=O)NC(=O)Nc1nc(C)nc(OC)n1`, for which the compound was called inactive.

For the compound `CCOC1Oc2ccc(OS(C)(=O)=O)cc2C1(C)C` (stereo not given), the outcome was inactive.

As to `Clc1ccccc1-c1nnc(-c2ccccc2Cl)nn1`, the compound was classed as inactive.

For the compound `Oc1ccc(Cl)cc1Cc1ccccc1`, the call was inactive.

As for `COC(=O)c1ccccc1CS(=O)(=O)NC(=O)Nc1nc(OC)cc(OC)n1`, the outcome was inactive.

In the case of `N#Cc1c(Cl)c(Cl)c(Cl)c(C#N)c1Cl`, the compound was called inactive.

In the case of `CC(C)N(C(=O)COc1nnc(C(F)(F)F)s1)c1ccc(F)cc1`, the compound was classed as inactive.

As for `O=[N+]([O-])c1c(Cl)c(Cl)c(Cl)c(Cl)c1Cl`, the call was inactive.

For orientation: AC50 means the concentration giving half of the maximal activity seen. With `CC(C)(C)C(O)/C(=C\c1ccc(Cl)cc1Cl)n1cncn1` (stereo not given), the AC50 is 31.5 µM (active).

Consider `O=C(NC(=O)c1c(F)cccc1F)Nc1ccc(OC(F)(F)C(F)OC(F)(F)F)c(Cl)c1` (stereo not given), for which the outcome was inactive.

With `CCC(C)Nc1c([N+](=O)[O-])cc(C(C)(C)C)cc1[N+](=O)[O-]` (stereo not given), the outcome was inactive.

`O=S1OCC2C(CO1)C1(Cl)C(Cl)=C(Cl)C2(Cl)C1(Cl)Cl` (stereo not given): the result was inactive.

Consider `CCS(=O)(=O)c1cccnc1S(=O)(=O)NC(=O)Nc1nc(OC)cc(OC)n1`, for which the call was inactive.

As to `CCOCN(C(=O)CCl)c1c(C)cccc1CC`, the outcome was inactive.

As to `C[C@H]1[C@H](c2ccc(Cl)cc2)SC(=O)N1C(=O)NC1CCCCC1`, the concentration at half-maximal activity (AC50) was 34.8 µM (active).

Consider `Cc1cc(C)nc(NC(=O)NS(=O)(=O)c2ccccc2C(=O)OC2COC2)n1`, for which the compound was classed as inactive.

Consider `CC1(c2ccc(Oc3ccccc3)cc2)OC(=O)N(Nc2ccccc2)C1=O` (stereo not given), for which the outcome was inactive.

Read-out in a further assay: xenobiotic metabolism (CYP1A1), CYP1A1 (gene 1543)
Briefly: CLD_CYP1A1_48hr: CellzDirect (CLD) Gene Expression Assay for xenobiotic metabolism (CYP1A1) at 48 hours (AID 2283705). The essentials:
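CYP1A1 transcript measured by quantitative nuclease protection (chemiluminescent) 48 h after two daily treatments of human hepatocyte cultures, versus 0.2% DMSO. Morphology-based cytotoxicity flags accompany data; two donor preparations used.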
Take `CCOC1Oc2ccc(OS(C)(=O)=O)cc2C1(C)C` (stereo not given): the outcome was inactive.

Turning to `Clc1ccccc1-c1nnc(-c2ccccc2Cl)nn1`, the half-maximal activity concentration (AC50) is 9.05 µM (active).

As for `O=[N+]([O-])/N=C1\NCCN1Cc1ccc(Cl)nc1`, the result was inactive.

Consider `COC(=O)c1ccccc1CS(=O)(=O)NC(=O)Nc1nc(OC)cc(OC)n1`, for which the result was inactive.

As for `COC(=O)c1ccccc1S(=O)(=O)NC(=O)N(C)c1nc(C)nc(OC)n1`, the call was inactive.

Regarding `N#Cc1c(Cl)c(Cl)c(Cl)c(C#N)c1Cl`, the compound was called inactive.

For the compound `CCN(CC)C(=O)SCc1ccc(Cl)cc1`, the outcome was inactive.

Consider `CC(C)N(C(=O)COc1nnc(C(F)(F)F)s1)c1ccc(F)cc1`, for which the AC50 is 14.2 µM (active).

In the case of `O=[N+]([O-])c1c(Cl)c(Cl)c(Cl)c(Cl)c1Cl`, the AC50 is 3.97 µM (active).

Take `CC(C)(C)C(O)/C(=C\c1ccc(Cl)cc1Cl)n1cncn1` (stereo not given): the AC50 is 20 µM (active).

Consider `CNC(=O)Oc1cccc(N=CN(C)C)c1`, for which the compound was called inactive.

Regarding `O=S(=O)(O)C(F)(F)C(F)(F)C(F)(F)C(F)(F)C(F)(F)C(F)(F)C(F)(F)C(F)(F)F`, the compound was called inactive.

For `CCC(C)Nc1c([N+](=O)[O-])cc(C(C)(C)C)cc1[N+](=O)[O-]` (stereo not given), the AC50 was 3.77 µM (active).

Turning to `CC(C)OC(=O)Nc1cccc(Cl)c1`, the concentration at half-maximal activity (AC50) is 5.09 µM (active).

As for `CCCN(CCC)c1c([N+](=O)[O-])cc(C(F)(F)F)cc1[N+](=O)[O-]`, the AC50 is 15.3 µM (active).

As for `CCS(=O)(=O)c1cccnc1S(=O)(=O)NC(=O)Nc1nc(OC)cc(OC)n1`, the AC50 is 2.37 µM (active).

Take `CCOCN(C(=O)CCl)c1c(C)cccc1CC`: the AC50 is 1.85 µM (active).

Regarding `C[C@H]1[C@H](c2ccc(Cl)cc2)SC(=O)N1C(=O)NC1CCCCC1`, the AC50 was 34 µM (active).

Turning to `CC1(c2ccc(Oc3ccccc3)cc2)OC(=O)N(Nc2ccccc2)C1=O` (stereo not given), the AC50 was 3.38 µM (active).

Regarding `CCC(C)(NC(=O)c1cc(Cl)c(C)c(Cl)c1)C(=O)CCl` (stereo not given), the AC50 was 3.97 µM (active).

Read-out in a further assay: organic anion transporter (SLCO1B1), SLCO1B1 (gene 10599)
Description: CLD_SLCO1B1_48hr: CellzDirect (CLD) Gene Expression Assay for organic anion transporter (SLCO1B1) at 48 hours (AID 2283707). In a few lines:
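SLCO1B1 transcript quantified by qNPA with chemiluminescent readout after 48 h of once-daily chemical exposure. Cultured human primary hepatocytes came from two donors, with 0.2% DMSO vehicle; positive-direction fitting against DMSO, cytotoxicity flagged by morphology.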
Regarding `Oc1ccc(Cl)cc1Cc1ccccc1`, the result was inactive.

Consider `COC(=O)c1ccccc1CS(=O)(=O)NC(=O)Nc1nc(OC)cc(OC)n1`, for which the result was inactive.

For the compound `O=[N+]([O-])c1c(Cl)c(Cl)c(Cl)c(Cl)c1Cl`, the compound was called inactive.

With `O=S(=O)(O)C(F)(F)C(F)(F)C(F)(F)C(F)(F)C(F)(F)C(F)(F)C(F)(F)C(F)(F)F`, the compound was classed as inactive.

For the compound `O=C(NC(=O)c1c(F)cccc1F)Nc1ccc(OC(F)(F)C(F)OC(F)(F)F)c(Cl)c1` (stereo not given), the result was inactive.

With `CC(C)OC(=O)Nc1cccc(Cl)c1`, the compound was called inactive.

On to `CCS(=O)(=O)c1cccnc1S(=O)(=O)NC(=O)Nc1nc(OC)cc(OC)n1`, for which the result was inactive.
